Inconclusive results are not listed. Unmarked numbers belong to inactive results. Calls of active or inactive are those of the source. Calls follow the shape of the dose curve; as a rule, active = well fitted cell-killing curve with a large enough effect; inconclusive = small, poorly fitted or top-dose-only effect, or effect the other way; inactive = no such curve, though single readings can be large or run the other way.
Assay: Quantitative High-Throughput drug screen in 47 multiple myeloma cell lines against the NCATS MIPE library collection: UTMC2_PLB cell viability assay (AID 1919868); also: nearly all actives have a fitted effect of over 55% in size
Details: CellTiter-Glo ATP luminescence, 48 h; viability (% of DMSO control): at 45.8 µM (top of the series)
From the text: PI: Beverly A. Mock Ph.D.
Laboratory of Cancer Biology and Genetics,
Center for Cancer Research, National Cancer Institute,
National Institute of Health, Bethesda, Maryland
Drug resistance and disease progression are common in multiple myeloma (MM) patients, underscoring the need for new therapeutic combinations. […] We hypothesized that effective combinations would reduce MYC expression and enhance p16 activity. […] These preclinical data identify potentially useful drug combinations for evaluation in drug-resistant MM and reveal potential mechanisms of combined drug sensitivity.
Described herein is the primary MIPE qHTS used to cherrypick compounds. Validated compounds were then further tested for potential synergistic activiy.
[1] Peat TJ, Gaikwad SM, Dubois W, Gyabaah-Kessie N, Zhang S, Gorjifard S, Phyo Z, Andres M, Hughitt VK, Simpson RM, Miller MA, Girvin AT, Taylor A, Williams D, D'Antonio N, Zhang Y, Rajagopalan A, Flietner E, Wilson K, Zhang X, Shinn P, Klumpp-Thomas C, McKnight C, Itkin Z, Chen L, Kazandijian D, Zhang J, Michalowski AM, Simmons JK, Keats J, Thomas CJ, Mock BA. Drug combinations identified by high-throughput screening promote cell cycle transition and upregulate Smad pathways in myeloma. Cancer Lett. 2023 Aug 1;568:216284. doi: 10.1016/j.canlet.2023.216284. Epub 2023 Jun 24. PMID: 37356470; PMCID: PMC10408729.
SEQUENCE No. (e.g., 1, 2, 3, etc.); […] (e.g., Cells, Incubation, Reagent, etc.); VALUE and DESCRIPTION.
1; Cells; 5 uL; white, solid bottom 1536-well Greiner assay plate.
2; Compounds; 23 nL; Kalypsis pin tool (Wako USA) equipped with a 1536-well pin head to transfer to the assay plates.
3; Incubation; 48 hours; 37C incubation.
4; Reagent;5uL; CellTiter Glo (Promega).
5; Detector; 425V; Luminescence; Viewlux PerkinElmer.
NOTES (numbers refer to Sequence numbers above)
1. The cell-based screening methods employed in this study were like those previously published. Briefly, the corresponding myeloma cell lines were screened in 1,536-well plates with 500 cells, 5-uL per well for inhibition of cell viability (assessed by measuring ATP levels with CellTiterGlo).
2. NCATS MIPE 4.0 library of approved and investigational drugs were added using the Kalypsis pin tool. Wells treated with DMSO only for 100% viability and media only for 0% viability were used as controls.
3. The assay plates were covered and incubated for 48 hours in a 37C, 5% CO2 incubator with controlled humidity.
4. After 48 hours, CellTilter-GloTM luminescent substrate mix (Promega) reagent was added to the assay plate and plates we incubated for 5 min at room temperature.
5. Signal was measured as median relative luminescence units on a ViewLux (PerkinElmer) multiplate reader.
[1] Heske CM, Davis MI, Baumgart JT, Wilson K, Gormally MV, Chen L, Zhang X, Ceribelli M, Duveau DY, Guha R, Ferrer M, Arnaldez FI, Ji J, Tran HL, Zhang Y, Mendoza A, Helman LJ, Thomas CJ. Matrix Screen Identifies Synergistic Combination of PARP Inhibitors and Nicotinamide Phosphoribosyltransferase (NAMPT) Inhibitors in Ewing Sarcoma. Clin Cancer Res. 2017 Dec 1;23(23):7301-7311. doi: 10.1158/1078-0432.CCR-17-1121. Epub 2017 Sep 12. PMID: 28899971; PMCID: PMC6636827.
Potency is read from the fitted curve at half-maximal effect.

Structure (SMILES) | Potency | viability (% of DMSO control)
COC[C@H]1OC(=O)c2coc3c2[C@@]1(C)C1=C(C3=O)C2CCC(=O)[C@@]2(C)C[C@H]1OC(C)=O (stereo not given in full) | 264 nM (active) | –
COc1ccc(C(CN(C)C)C2(O)CCCCC2)cc1 (stereo not given) | – | 129%
Cc1sc2c(c1C)C(c1ccc(Cl)cc1)=N[C@@H](CC(=O)OC(C)(C)C)c1nnc(C)n1-2 | 662 nM (active) | –
CC(O)(CS(=O)(=O)c1ccc(F)cc1)C(=O)Nc1ccc(C#N)c(C(F)(F)F)c1 (stereo not given) | 4180 nM (active) | –
C=C(C)[C@H]1Cc2c(ccc3c2O[C@@H]2COc4cc(OC)c(OC)cc4[C@@H]2C3=O)O1 | 332 nM (active) | –
CN1CCN(C(=O)O[C@H]2c3nccnc3C(=O)N2c2ccc(Cl)cn2)CC1 | – | 181% (active)
N[C@@H](Cc1ccc(N(CCCl)CCCl)cc1)C(=O)O | 935 nM (active) | –
C[C@@H]1[C@@H](C(=O)C[C@H]2O[C@@H]3O[C@]4(C)CC[C@@H]5[C@H](C)CC[C@@H]([C@H]2C)[C@@]35OO4)O[C@@H]2O[C@]3(C)CC[C@H]4[C@H](C)CC[C@@H]1[C@@]24OO3 | 166 nM (active) | –
C[C@@H]1O[C@@H](O[C@H]2C[C@@H](O)[C@]3(CO)[C@H]4[C@H](O)C[C@]5(C)[C@@H](C6=CC(=O)OC6)CC[C@]5(O)[C@@H]4CC[C@]3(O)C2)[C@H](O)[C@H](O)[C@H]1O | 11.8 nM (active) | –
COc1ccc2c(c1OC)CN1CCc3cc4c(cc3C1C2)OCO4 (stereo not given) | 2090 nM (active) | –
COc1ccc(C(=O)c2c(C)n(CCN3CCOCC3)c3ccccc23)cc1 | – | 138%
CN(C)CCN(C)CCc1ccc(Cl)c(Cl)c1 | – | 185%
COC1(CS(=O)c2ccccc2)CCN(CCc2c[nH]c3ccc(F)cc23)CC1 (stereo not given) | – | 98.1%
O=C1CC[C@@]2(O)[C@H]3Cc4ccc(O)c5c4[C@@]2(CCN3CC2CC2)[C@H]1O5 | – | 174%
C[C@@H]1[C@@H](CC(C[C@H]2O[C@@H]3O[C@]4(C)CC[C@@H]5[C@H](C)CC[C@@H]([C@H]2C)[C@@]35OO4)C[S+](=O)([O-])c2ccc(COC(=O)N(C)C)cc2)O[C@@H]2O[C@]3(C)CC[C@H]4[C@H](C)CC[C@@H]1[C@@]24OO3 (stereo not given in full) | 187 nM (active) | –

— PubChem BioAssay (NCATS)
